An excerpt weighted towards active compounds, which were near 1.1% of everything screened.
HTR5A ag = HTR5A agonism, opioid heterodimer counter-screen; hit rate 0.61% among 340,000; activation, % at 9.3 µM; HTR5A agonist assay, luminescence, cell-based; in the data active = activation mostly above about 9.5%, no sharp cut-off; inactive = mostly below about 7.6%;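 note: 0% = cells with vehicle only and 100% = reference agonist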
HTR5A inv ag = HTR5A inverse agonism, opioid heterodimer counter-screen; P47898; HTR5A cell line, luminescence; inhibition, % at 9.3 µM; hit rate 0.083% among 340,000; AID 504634; in the data active = inhibition mostly above about 23%, no sharp cut-off; inactive = mostly below about 18%;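 note: 0% = cells with DMSO and 100% = no-cell wells with DMSO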
MOR-DOR ag = agonists of human mu-delta opioid receptor heterodimerization. P35372+P41143. hit rate 0.3% among 340,000. activation, % at 9.3 µM. cells, OPRM1-OPRD1 heterodimerization, luminescence. AID 504326; in the data active = activation above about 18%;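 note: 0% = vehicle-treated cells and 100% = reference agonist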
OPRM1-OPRD1 inv = inverse agonist of human OPRM1-OPRD1 heterodimerization; P35372+P41143; cell-based MOR-DOR heterodimer luminescence, inverse agonism; inhibition, % at 9.3 µM; hit rate 0.21% among 340,000; AID 504357; in the data active = inhibition above about 22%, passing the limit was not always enough;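 note: 0% = cells with DMSO and 100% = wells without cells with DMSO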
Numbers without * were called inactive.

SMILES | HTR5A ag | HTR5A inv ag | MOR-DOR ag | OPRM1-OPRD1 inv
COc1ccc(NS(=O)(=O)c2ccc(F)c(Cl)c2)cn1 | -3 | -5 | 1 | -4
O=C(CN(C1CCCCC1)S(=O)(=O)c1ccc(Cl)cc1)NCc1cccnc1 | 13* | -1 | -2 | 9
CCOc1cc(N2CCOCC2)c(OCC)cc1NC(=O)CN1CCC(Cc2ccccc2)CC1 | 12* | -32 | 0 | 2
CNC(=S)NCCN1CCOCC1 | 13* | 14 | -1 | 7
CC(Sc1nnc(COc2ccc(Cl)cc2)o1)C(=O)Nc1ccc(N2CCOCC2)cc1 (configuration not stated) | -1 | 17 | -1 | 6
CCC1COCCS(=O)(=O)N1Cc1ccc(F)cc1 (configuration not stated) | -2 | -18 | -3 | 15
CCS(=O)(=O)N1Cc2ccccc2CC1C(=O)N(C)CC(=O)Nc1cccc(F)c1 (configuration not stated) | 9.9* | 12 | -1 | 6
CCOc1ccc(NC(=O)c2ccc(NC(=S)NC3CCCCC3)cc2)cc1 | 9.9* | -27 | 11 | -56
COC(=O)c1cc(S(=O)(=O)NCC2CCN(Cc3ccc(F)cc3)CC2)cn1C | 1 | -3 | -2 | 9
O=C(COc1ccc(Br)cc1CO)Nc1ccc(S(=O)(=O)N2CCCCC2)cc1 | 2 | -7 | 5 | -26
CSCC[C@H](NC(=O)Cc1c(C)c2c(cc(C)c3c(C)coc32)oc1=O)C(=O)O | 0 | -2 | -2 | 8
COc1ccc(CNC(=O)C[C@H]2C[C@H](C(=O)N3CCCCC3)[C@@]3(C)c4[nH]c5ccc(Cl)cc5c4CCN3C2=O)cc1OC | 2 | -6 | -2 | 12
O=C(NC(CO)C(=O)OCc1ccccc1)OCc1ccccc1 (configuration not stated) | -2 | 10 | -1 | 4
COc1cccc(CNC(=O)c2ccccc2NC(=O)C2=C(C)OCCS2)c1 | 1 | -5 | -1 | 5
CC(C)(C)c1cc(CCC(=O)NNC(=S)NC(=O)c2ccccc2)cc(C(C)(C)C)c1O | -29 | 82* | -9 | 68*
Cc1c(NC(=O)/C(C#N)=C/c2ccc(-c3ccccc3Cl)o2)c(=O)n(-c2ccccc2)n1C | 12* | -44 | 3 | -15
CCOc1ccccc1N1CCN(Cc2cn[nH]c2-c2ccc(F)cc2)CC1 | 14* | -14 | 0 | 1
O=C(COC(=O)c1ccncc1)Nc1ccccc1 | 12* | -4 | -1 | 3
Cc1ccc2c(cnn2C(=O)CCCC(=O)NC(C)c2ccccc2)c1 (configuration not stated) | 15 | -46 | -2 | 13
C=C(C)CN=CC1(C)CCC(C)=CO1 (configuration not stated) | 2 | -8 | -2 | 12
C=CCn1c(SCC(=O)NNC(=O)Nc2ccc(C)cc2)nnc1-c1ccccc1 | -1 | -13 | -2 | 8
N/C(CC(=O)Nc1ccc(F)c(Cl)c1)=N\OC(=O)c1cccs1 | 13* | -3 | 13 | -64
Cc1cc(Cl)ccc1Oc1ncc(CN2CCN(c3ccccc3)CC2)s1 | 3 | -23 | 1 | -6
Oc1cc(CNC2CCCCC2)c(O)cc1CNC1CCCCC1 | 5 | -17 | 0 | -1
O=C(CSc1cn[nH]n1)Nc1ccccc1F | -5 | 15 | -1 | 8
SMILES | HTR5A ag | HTR5A inv ag | MOR-DOR ag | OPRM1-OPRD1 inv
Cc1ccc(C)c(S(=O)(=O)NCc2cccnc2)c1 | -3 | -27 | -2 | 11
COc1ccc(CNC(=O)C2CCCN(S(=O)(=O)c3c(C)noc3/C=C/N(C)C)C2)cc1 (configuration not stated) | -5 | -1 | -1 | 5
COc1c2ccoc2c(OC(C)=O)c2oc(C)cc(=O)c12 | 9.8* | -37 | -4 | 18
COC(=O)c1cn(NC(=O)c2cccc(N(C)C)c2)c(=O)c2ccccc12 | 9.2* | -5 | 1 | -4
Cc1c(CC(=O)N2CCN(C(=O)C3COc4ccccc4O3)CC2)c(=O)oc2c(C)c(O)ccc12 (configuration not stated) | -3 | 13 | -7 | 34*
CC(C)(C)c1cc(=O)[nH]c(SCc2ccccc2Cl)n1 | 12* | -32 | 8 | -45
COC(=O)CNC(=O)Cn1c(=O)n(Cc2ccc(F)cc2)c(=O)c2sccc21 | 11* | -42 | 0 | 2
O=c1n(-c2ccccc2)c(=O)n2n1CCC2 | 10* | 10 | -2 | 13
CCn1nc(C)c(CN2CCC(C(=O)Nc3cccc(-c4cccc(F)c4)c3)CC2)c1C | 8.7* | -33 | 1 | -3

Assay outcomes (PubChem BioAssay)
